The record followed here is ChEMBL document CHEMBL3988442, “University of Dundee, Small-Polar-MMV Screening Library” (2021).

Out of some 48,000 compounds screened, about 13,000 (27%) showed an effect of 50% or more. This is one part of the list.

For this test, the system named is Wolbachia pipientis. Briefly: Anti-Wolbachia Cell-Based Screen. The settings on record: 5 µM. The class given is functional. More on the design: scale not given: in the data most compounds retested in dose-response had high values.
Regarding `Cc1ccc(C(=O)NS(C)(=O)=O)cc1I`, the “Percent Effect” value is recorded as -7.571%. On to `CCc1noc(CS(=O)(=O)c2cccc(OC)c2)n1`, for which the “Percent Effect” value is recorded as -12.89%.

For `CC(=O)N1CCN(Cc2ccc3c(c2)OCCO3)CC(O)C1` (centres undefined), the “Percent Effect” value worked out at -5.239%. As to `CCC(=O)NCC(=O)NCc1cc(Br)ccc1OC(F)F`, the “Percent Effect” value was 6.284%. With `CC/C=C(/C)C(=O)N1CSCC1C(=O)NC1=NCCS1` (centres undefined), the “Percent Effect” value was -1.356%. Take `c1ccc(OCCN2CCC(c3cnccn3)CC2)cc1`: the “Percent Effect” value stood at 90.65%. In the case of `Cc1nc([C@H]2C[C@@H]3CCN(Cc4scnc4C)C[C@H]3O2)no1.O=C(O)C(F)(F)F` it was -18.74%; in that of `COc1cccc(S(=O)(=O)N2CCn3cnc(COCC4CC4)c3C2)c1`, -6.989%. The figure for `CCN(Cc1nonc1C)C(=O)c1ccc(Br)o1` is 1.066%; for `COc1ccc(S(=O)(=O)Nc2cnc(N(C)C)nc2)cc1` it is 87.85%. Take `CCn1c(C2CCCN(Cc3cc(OC)cc(OC)c3)C2)nn(C)c1=O` (centres undefined): the “Percent Effect” value is reported as -1.28%.

As to `CC(C)c1cc(=O)[nH]c(C(C)(C)N)n1.Cl`, the “Percent Effect” value is -9.286%.

As for `Fc1ccc(OCc2noc(CN3CCc4cncnc4C3)n2)cc1`, the “Percent Effect” value was determined as -13.93%. As for `CC(Cn1ccnc1)NCc1nncn1C1CCCCC1` (centres undefined), the “Percent Effect” value is -17.23%. Consider `O=C(O)c1ccc(C2CCCN(C(=O)c3ccc[nH]3)C2)cc1` (centres undefined), for which the “Percent Effect” value was determined as 96.47%. Consider `CNC(=O)CS(=O)(=O)C1CCN(S(=O)(=O)c2cccc(Cl)c2C)CC1`, for which the “Percent Effect” value came to -17.28%. The figure for `CC(C(=O)N1CCOCC1)n1cncn1` (centres undefined) is 74.2%; for `CCC(CNC(=O)c1cc(OC)ccc1Br)N1CCc2ccccc2C1` (centres undefined) it is -23.56%; for `O=C(O)C(F)(F)F.O=C1[C@H]2CN(CC3CCOCC3)C[C@H]2CN1c1ccsc1` it is -12.76%. The figure for `Cc1ccc(S(=O)(=O)N2CCC3(CC(C(=O)NCC4CC4)=NO3)C2)cc1` (centres undefined) is -17.63%. `Cc1cccn2cc(CC(=O)N3CCCC(n4cncn4)C3)nc12` (centres undefined): the “Percent Effect” value is listed as 3.172%.

Regarding `Cc1cc2n(n1)CC(CNC1CCN(C(=O)c3ccco3)CC1)CN2` (centres undefined), the “Percent Effect” value was 7.634%. In the case of `Cc1ccccc1N1CCCN(C(=O)CCc2cccnc2)CC1` it was 13.31%. For the compound `CSCCC(Nc1nc(C)cc(C)n1)C(=O)NC1CC1` (centres undefined), the “Percent Effect” value came to 102.4%. In the case of `NS(=O)(=O)N1CCc2ccc(NC(=O)Cc3ccccc3F)cc21` it was -18.89%; in that of `CC(C)(C)CN(CCO)C(=O)Nc1cccc(N2CCNC2=O)c1`, 0.4334%; in that of `CN(CC(=O)N1CCN(c2ncccn2)CC1)c1ccc(Cl)cn1`, -31.13%. Consider `COc1ccc(CNC(=O)N2CCCC(Nc3ccccc3)C2)cn1` (centres undefined), for which the “Percent Effect” value was -13.37%. In the case of `Cc1nn(-c2ccccc2)cc1C(=O)N1CCCC1c1cnn(C)c1` (centres undefined), the “Percent Effect” value was found to be 105.2%. Regarding `CN(C)C(=O)COC[C@]12COC[C@H]1CN(Cc1ccccc1)C2.O=C(O)C(F)(F)F`, the “Percent Effect” value worked out at 108.4%. For the compound `Cc1[nH]c(=O)[nH]c(=O)c1CN1CCCC(CCc2ccc(F)c(F)c2)C1` (centres undefined), the “Percent Effect” value is reported as 8.003%.

For the compound `COCC1CC2(CCN(C(=O)c3occc3C)CC2)CO1` (centres undefined), the “Percent Effect” value was -1.906%.

For the compound `Cn1ncc2cnn(CC(O)COCc3ccccc3Cl)c2c1=O` (centres undefined), the “Percent Effect” value is -6.755%. For the compound `Cc1cncc(C(=O)N2CCCC3(CCCN3S(C)(=O)=O)C2)c1` (centres undefined), the “Percent Effect” value worked out at -8.185%. `CC(C)(C)C(=O)NCCC(=O)Nc1cc(C#N)cn1C(C)(C)C`: the “Percent Effect” value is reported as -12.46%.

For the compound `O=c1nc(SCc2cccnc2)c2c(n1CCO)CCC2`, the “Percent Effect” value was -0.5534%. On to `O=C(Cc1nc(-c2ccncc2)n[nH]1)N1CCOCC1`, for which the “Percent Effect” value is reported as 104.3%. The figure for `Cn1c(CN2CCN(CC3CC3)CC2)nnc1C1CCC1` is -1.801%; for `CCCn1ncnc1C(C)NC(=O)C1CCN(C(C)C)CC1` (centres undefined) it is -2.448%; for `Cc1cccc(S(=O)(=O)NCC2CCN(c3cnccn3)CC2)c1` it is 113.6%. Turning to `O=C(c1cc(F)cc(F)c1)N1CCC2(CC1)CC2`, the “Percent Effect” value is 32.79%. Consider `CS(=O)(=O)NC1CCN(C(=O)NCc2cccnc2)CC1`, for which the “Percent Effect” value is listed as 127.5%. In the case of `CC(C)(C)CCNC(=O)c1ccc(Cl)c(NS(C)(=O)=O)c1`, the “Percent Effect” value is on record as -2.179%. With `CN1CCN(C)c2cc(NC(=O)c3cc[nH]n3)ccc2C1`, the “Percent Effect” value was found to be 95.27%.

With `COCCN1CCCC2(CCN(c3ncnc(C)c3C)C2)C1=O` (centres undefined), the “Percent Effect” value is listed as -47.68%. For the compound `CN(Cc1ccc(F)cc1)[C@@H]1CN(S(=O)(=O)N(C)C)C[C@H]1O`, the “Percent Effect” value worked out at 124.5%. The figure for `CCn1ccnc1CNc1nccc(-c2c(C)nn(C)c2C)n1` is -9.163%; for `CC(C)NC(=O)N1CCCCC1c1nnc2n1CCNC2` (centres undefined) it is 134%. In the case of `CCCNC(=O)CN1CCOC(c2ccc(Br)cc2)C1` (centres undefined) it was -1.206%. The figure for `CCc1nc(CNC2CCCCNC2=O)cs1` (centres undefined) is -6.937%; for `O=C(COCC(F)(F)F)NC1CCCc2cc(OC(F)F)ccc21` (centres undefined) it is -1.083%; for `COc1ccccc1CC1CCCN1C(=O)c1cn[nH]c1C` (centres undefined) it is 6.47%.

With `CC(C)c1nnc(NC(=O)N2CCCC2c2ccncc2)s1` (centres undefined), the “Percent Effect” value was 0.4499%. In the case of `CN(C)c1ccc(C(=O)N2CCCC(n3cncn3)C2)nn1` (centres undefined), the “Percent Effect” value stood at 102.9%.
